# Most compounds without a hit are left out; they make up all but 2.4% or so of the library.
# L929 necroptosis: blocks zVAD induced death of L929 cells | AID 1377 | viability rescue, % at 10 µM | L929 zVAD necroptosis rescue, ATP luminescence, 24 h; with zVAD 60 µM | 0.38% of 220,000 active;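 active = activation, scaled between plate controls, above about 75%, limit read from the data; inactive = activation under that limit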;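 note: 0% = zVAD with DMSO and 100% = DMSO alone without zVAD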
# TNF necrop inh: TNF-alpha cell death inhibition in Jurkat FADD-/- cells; 0.068% of 220,000 active; AID 463075; activation (protection from cell death), % at 10 µM; Jurkat FADD-/- TNF necroptosis rescue, ATP luminescence, 24 h; 0 = TNF only, 100 = no-TNF cells;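 active = activation, meaning protection from cell death, of at least 50% relative to plate controls; inactive = activation below 50%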;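 note: necroptosis triggered by 40 ng/mL TNF-alpha added together with compound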
# Redox H2O2 prof: compounds producing H2O2 with reducing agent – biochemical, NIH compound library profiling, artefact control for MLSCN library redox annotation, primary screen; DTT-dependent redox cycling H2O2, phenol red/HRP absorbance; 100% = 100 µM peroxide control, 0% = buffer; activation, % at 10 µM; 0.03% of 200,000 active; AID 878;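 active = activation of at least 50% relative to the plate's high and low controls in the primary single-dose screen; inactive = activation below 50%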;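 note: compound incubated with DTT at 0.8 mM final as the reducing agent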
# PERK inhibitor: blocks human PERK kinase | Q9NZJ5 | CHO PERK-DD fusion, SEAP luminescence translation reporter | inhibition, % at 5.6 µM | 0.17% of 220,000 active;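 active = inhibition above the mean inhibition of all tested compounds plus 3 SD, set separately per screening campaign, cut at about 2.9% in these data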;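 note: PERK kinase domain activated by AP20187 dimerizer at 100 nM; 0% = DMSO with dimerizer and 100% = rapamycin at 8.4 µM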
# Target sequence (Q9NZJ5 whole entry, looked up, the tested form may be a part): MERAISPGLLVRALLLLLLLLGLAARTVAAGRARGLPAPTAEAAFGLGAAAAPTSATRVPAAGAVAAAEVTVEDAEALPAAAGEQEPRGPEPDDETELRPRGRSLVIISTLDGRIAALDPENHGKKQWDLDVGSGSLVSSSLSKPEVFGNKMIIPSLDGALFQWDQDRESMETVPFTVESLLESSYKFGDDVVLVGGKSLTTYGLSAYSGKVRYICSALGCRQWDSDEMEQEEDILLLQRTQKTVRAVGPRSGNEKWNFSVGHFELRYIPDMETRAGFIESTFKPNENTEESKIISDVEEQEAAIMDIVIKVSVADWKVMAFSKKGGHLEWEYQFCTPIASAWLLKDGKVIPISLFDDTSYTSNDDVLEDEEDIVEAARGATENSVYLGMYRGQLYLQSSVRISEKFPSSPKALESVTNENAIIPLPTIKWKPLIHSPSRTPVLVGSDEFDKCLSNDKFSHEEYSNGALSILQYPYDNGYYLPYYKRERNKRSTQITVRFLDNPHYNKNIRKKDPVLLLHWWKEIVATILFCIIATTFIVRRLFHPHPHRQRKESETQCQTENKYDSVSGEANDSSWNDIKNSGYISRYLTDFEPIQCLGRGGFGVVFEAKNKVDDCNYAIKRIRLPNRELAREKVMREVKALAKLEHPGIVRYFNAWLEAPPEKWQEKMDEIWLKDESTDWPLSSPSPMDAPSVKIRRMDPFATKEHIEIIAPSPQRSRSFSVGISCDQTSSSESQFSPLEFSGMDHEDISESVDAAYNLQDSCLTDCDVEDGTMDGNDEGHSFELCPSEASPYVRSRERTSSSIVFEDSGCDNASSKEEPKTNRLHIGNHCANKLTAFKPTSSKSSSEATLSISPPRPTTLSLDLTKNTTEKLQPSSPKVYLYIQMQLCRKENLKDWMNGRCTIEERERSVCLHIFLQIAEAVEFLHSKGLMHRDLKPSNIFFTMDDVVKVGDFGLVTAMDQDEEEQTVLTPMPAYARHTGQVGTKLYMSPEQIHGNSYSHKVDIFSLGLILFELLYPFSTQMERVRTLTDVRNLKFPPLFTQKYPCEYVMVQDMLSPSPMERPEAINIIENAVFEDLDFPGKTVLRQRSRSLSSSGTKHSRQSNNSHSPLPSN
# PKD1 inh: PKD1 (human) kinase inhibition | Q15139 | PKD1 kinase fluorescence polarization assay | inhibition, % (test concentration not listed) | 0.056% of 200,000 active | AID 797; in the data active = inhibition above about 50%
# WT yeast gro inh: growth inhibition of WT yeast, mitochondrial fusion screen | inhibition, % at 10 µM | 2.1% of 190,000 active | AID 1362 | mitochondrial fusion phenotypic screen, WT strain; in the data active = inhibition above about 58%; tested in S. cerevisiae
# Starred values were filed as active, the others as inactive; . = no result shown.
SMILES,L929 necroptosis,TNF necrop inh,Redox H2O2 prof,PERK inhibitor,PKD1 inh,WT yeast gro inh
Cc1cc(NC(=O)c2cc(C(C)(C)C)oc2C)no1,1.0,0.5,.,-1.4,.,.
Cc1ccc(NS(=O)(=O)c2ccc(C)c(NC(=O)COc3ccccc3)c2)c(C)c1,0.1,2.3,-0.1,0.4,-6.9,58.3*
Cc1onc(-c2c(Cl)cccc2Cl)c1C(=O)N=C(N)N1CC(C)OC(C)C1 (stereo not drawn),-0.6,0.4,.,-0.1,.,.
CC(=O)c1c(C)[nH]c(C(=O)Nc2nc(-c3ccc(-c4ccccc4)cc3)cs2)c1C,0.3,-4.4,.,-1.1,-11.7,12.0
CSC1=NC(C)(C)C=C(/C=C/c2c(Cl)cccc2Cl)N1,4.0,-0.3,0.5,0.1,-4.6,42.1
COC(=O)Nc1snnc1C,0.3,-1.0,-4.2,1.0,2.4,63.3*
O=C(O)C1CCCCC1C(=O)Nc1ccc(F)cc1F (stereo not drawn),0.4,-1.7,2.5,2.1,-4.3,96.9*
CC[C@H](C)[C@H](NC(N)=O)C(=O)Nc1ccc(NC(C)=O)cc1,-0.7,0.3,.,2.5,.,.
CCn1cc(CNC(=O)c2cc(COc3ccc(F)cc3F)on2)cn1,0.3,0.5,0.0,0.3,-0.3,-10.8
CCC1=NN2C(=N)/C(=C\c3cccn3-c3ccc(C)cc3C)C(=O)N=C2S1,-0.1,0.1,-0.2,0.5,-3.4,83.5*
CC1=CC(C)(C)N(S(=O)(=O)c2ccc(C)cc2)c2ccccc21,-1.2,-17.9,0.2,0.6,-14.3,45.8
COc1cc(/C=C(/NC(=O)c2ccccc2)C(=O)Nc2ccc(O)cc2)c([N+](=O)[O-])cc1OC,-0.2,-1.3,-0.4,0.6,6.1,7.6
COc1ccc(CCN(Cc2cccs2)S(=O)(=O)c2ccc(C(=O)O)cc2)cc1OC,23.6,0.0,0.1,0.7,-3.8,-11.1
O=C(CSC(=S)N1CCOCC1)N1N=CCC1c1ccccc1 (stereo not drawn),0.5,50.4*,0.1,-0.6,-1.2,6.3
COc1ccc(/C=N/Nc2cc(N(C)C)nc(N(C)C)n2)cc1,4.2,0.3,0.2,0.1,-12.5,40.1
COc1ccc(O[C@H]2C=C[C@@H](c3ccccc3)O[C@@H]2COC(=O)CC/C(C)=N/O[C@@H](C)CN2CCCCc3nc(C)c(C)cc32)cc1,0.0,2.9,2.5,0.1,-6.2,66.7*
Oc1ccccc1-c1cc(C(F)(F)C(F)F)nc(-c2ccccc2)n1,0.0,-0.8,1.6,3.0*,-12.9,-13.7
O=C(Nc1nc(-c2cccs2)c(C(=O)C(F)(F)F)s1)c1ccco1,0.0,1.1,-0.1,0.9,12.7,-19.8
COc1ccccc1-c1nnc(SC(C)C(=O)O)n1-c1ccccc1 (stereo not drawn),14.6,-0.7,0.5,0.6,-11.3,0.1
CN(C)S(=O)(=O)Oc1ccc(C(=O)Nc2cccc(Cl)c2)cc1,64.2,4.0,-0.4,1.4,4.5,4.2
Cc1ccc(C)c(NC(=S)Nc2cccc3cnccc23)c1,-0.6,-5.9,-0.2,0.6,-9.3,62.5*
Cc1ccccc1Nc1nc(NCc2ccco2)c2ccccc2n1,0.0,-3.4,-1.7,0.9,-1.0,79.2*
O=S(=O)(NCc1ccccc1)c1ccc(Cl)cc1,0.2,3.0,0.2,1.7,-7.2,-15.2
Cc1ccc(OCC(=O)Nc2ccccc2[N+](=O)[O-])c(Br)c1,1.9,0.5,-0.4,0.4,-7.2,9.2
Cc1c(C(=O)Nc2ccc(Oc3ccccc3)cc2)sc2nc3n(c(=O)c12)CCC3,0.1,-2.2,2.0,-0.4,1.7,60.7*
SMILES,L929 necroptosis,TNF necrop inh,Redox H2O2 prof,PERK inhibitor,PKD1 inh,WT yeast gro inh
CC1=[N+](C)c2c(ccc3cccnc23)C1(C)C,-0.7,-5.4,0.2,0.4,1.5,81.7*
O=C1C(Nc2ccccc2)=C(N2CCCCC2)C(=O)c2ccccc21,0.9,-13.7,-0.3,0.2,-3.9,6.2
Cc1ccccc1CSCCNC(=O)c1ccccc1,1.1,1.0,-0.7,-0.2,11.7,6.5
CC(=O)N1CCN(CC(=O)Nc2ccccc2Sc2ccccc2)CC1,-1.2,-0.6,0.5,-0.9,-13.1,-1.0
O=C(Oc1ccc(-c2nnco2)cc1)N(c1ccccc1)c1ccccc1,-0.4,-1.9,-2.8,0.2,-8.1,58.3*
CN(C)S(=O)(=O)Nc1cc(F)cc(F)c1,-0.3,0.6,-0.5,1.2,1.3,2.8
COc1cc(NC(=O)c2ccc(C(C)(C)C)cc2)c(OC)cc1NC(=O)CN1CCCCC1,72.6,5.2,-0.7,0.1,8.3,69.7*
NC(=O)C12CCCC(Br)(CCC1)C2,-0.3,0.0,.,0.5,.,.
Cc1oc(C(C)(C)C)cc1C(N)=O,0.6,0.1,.,3.0*,.,.
Cc1ccc(C(=O)N2CCN(c3ccccn3)CC2)cc1[N+](=O)[O-],1.1,-2.2,-2.5,-0.9,-5.7,-1.8
O=C(/C=C/c1ccc(Cl)cc1Cl)NCCSc1ccccc1,0.7,2.2,0.6,-0.7,-9.9,63.9*
CN1CCN(C(=O)c2cc(COc3c(F)cccc3F)on2)CC1c1ccccc1 (stereo not drawn),2.4,0.5,-0.8,0.3,-1.9,79.5*
CCn1c(C(=O)OC)cc2c1ccn2-c1ccc(F)cc1,0.6,-0.5,2.1,-0.1,-4.1,76.5*
S=C(NCCOCCOCCNC(=S)Nc1ccccc1)Nc1ccccc1,0.0,-1.0,0.1,0.5,6.5,3.4
COC(=O)c1ccc(-n2c(C)ccc2-c2ccccc2)cc1,0.0,-2.1,7.1,0.3,-16.2,63.7
O=C1CSC(c2ccc(Cl)cc2Cl)N1c1ccccn1 (stereo not drawn),0.4,1.0,0.2,0.1,-6.9,12.4
Cc1nc(NCCCn2ccnc2)c2ccccc2n1,0.3,1.2,-0.5,0.8,-4.8,-17.6
CCC(/C=C1\Sc2ccc(OC)cc2N1CC)=C\c1sc2ccc(OC)cc2[n+]1CCCS(=O)(=O)[O-],-1.6,-10.1,0.0,0.0,-4.6,74.6*
CC(C)c1ccc(C2CC(c3ccc(Br)cc3)=NN2C(N)=S)cc1 (stereo not drawn),-0.3,2.0,-0.2,1.5,-0.9,65.3*
O=C(O)CNc1ccccc1C(=O)O,0.1,4.4,.,3.0*,.,.
CCCn1nc([N+](=O)[O-])c(C(C#N)c2nc3ccccc3s2)c(Cl)c1=O (stereo not drawn),-0.8,-11.7,0.0,-1.0,-12.5,77.7*
COc1ccc(/C=C/c2nc3cc(-c4ccccc4)ccc3o2)cc1O,1.7,-6.3,0.5,0.2,4.2,67.2*
Oc1ccc2ccccc2c1/C=N/c1nc2c(s1)CCCC2,-0.8,-9.9,0.0,1.1,-6.3,79.7*
COCCN=c1scc(-c2cccs2)n1/N=C/c1ccc(O)c(O)c1O,2.1,-9.1,1.6,0.6,4.9,2.8
COC(=O)Cc1ccc(NC(=S)NCCSc2ccc(Cl)cc2)cc1,1.2,-16.3,.,-0.3,.,.
CCOC(=O)C1(S(=O)(=O)c2ccc(Cl)cc2)CCN(Cc2ccc(Cl)cc2)CC1,0.7,-2.0,-5.9,-1.4,2.1,71.5*
